PubChem BioAssay
Active and inactive are the calls of the source.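 The calls were made as follows, unless noted: active = visual image review flags a hit and inhibition of aggregation exceeds 20%; inconclusive = visual hit but inhibition at or below 20%; inactive = no hit on visual image review.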

Tests used:
[1] = inhibitors of TNFa-induced NFkB p65 translocation, primary screen, imaging, HUVEC, MLSMR starter and 10KST1 sets (AID 438;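 active = inhibition above 20% together with a positive visual image hit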;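 also: compound added about 3h40 before a 20 min TNFalpha stimulation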;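 as to inhibition: signal is the nuclear over cytoplasmic p65 intensity ratio per well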); details: HUVEC TNFa-induced p65 nuclear translocation; cell count: measured here: nuclei count (cytotoxicity indicator), at 2.08 µM unless noted; inhibition: at 2 µM, stronger effect = higher value unless noted
[2] = reduction of polyQ htt aggregates in cells – imaging, exon1htt(103Q)mCFP cells, high-content imaging, primary screen (AID 483); details: exon1htt(103Q)mCFP cell line, aggregate imaging, at 2 µM; inhibition of aggregation: stronger effect = higher value; nuclei count: measured here: cell count, toxicity;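 also: compound exposure lasted 3 days before fixation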;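 as to nuclei count: percent of the per-plate median nuclei count of sample wells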
[3] = endothelial E-selectin expression blockers – imaging, HUVEC, immunofluorescence, MLSMR starter and 10KST1 sets, primary screen (AID 487;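 active = visually confirmed hit in the image check and inhibition above 20%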;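 as to inhibition: signal is fraction of cell area covered by stained E-selectin grains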;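 as to nuclei count: 100% = median nuclei count of all wells on the same plate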); details: HUVEC TNFalpha-induced E-selectin immunofluorescence imaging, at 2 µM; inhibition: stronger effect = higher value; nuclei count: measured here: cell number, toxicity
[4] = target: Voltage-gated potassium channel subunit beta-2 (Rattus norvegicus) (UniProt P62483); assay: inhibitors of rat Kvbeta2 reductase activity – biochemical, NADPH fluorescence, primary screen (AID 622;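 active = fluorescence slope higher than the sample average by over 3 SD, cut at about -0.22 in these data, passing the limit was not always enough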;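 also: slope of raw intensity against log time taken from 70 to 1610 s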); details: recombinant KvBeta, 4-cyanobenzaldehyde reduction, at 10 µM, stronger effect = higher value
Voltage-gated potassium channel subunit beta-2 (Rattus norvegicus), sequence (P62483 whole entry, looked up): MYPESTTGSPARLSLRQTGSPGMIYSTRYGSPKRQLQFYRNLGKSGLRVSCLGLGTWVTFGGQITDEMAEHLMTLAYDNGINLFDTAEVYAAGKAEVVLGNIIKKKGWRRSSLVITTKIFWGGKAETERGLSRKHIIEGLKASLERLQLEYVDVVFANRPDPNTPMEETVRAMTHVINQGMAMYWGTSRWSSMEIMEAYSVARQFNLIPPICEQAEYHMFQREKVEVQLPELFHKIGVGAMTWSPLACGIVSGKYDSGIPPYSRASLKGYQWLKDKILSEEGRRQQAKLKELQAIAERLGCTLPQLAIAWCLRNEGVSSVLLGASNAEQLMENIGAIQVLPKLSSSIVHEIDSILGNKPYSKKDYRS

[5] = target: Voltage-gated potassium channel subunit beta-2 (Rattus norvegicus) (UniProt P62483); assay: enhancers of rat Kvbeta2 NADPH turnover – biochemical, NADPH fluorescence, primary screen (AID 623;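 active = NADPH fluorescence slope more negative than the mean of all samples by about 3 SD, 99.7% confidence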;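 also: fluorescence intensity change per second fitted from 20 to 320 s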); details: Recombinant KvBeta, NADPH fluorescence decrease slope, 10 min; at 10 µM; stronger effect = lower value
[6] = target: Alpha-2C adrenergic receptor (Homo sapiens) (UniProt P18825); assay: compounds altering alpha2C-coupled GIRK flux – cell-based, HEK293 alpha2C/GIRK1/2, thallium flux, primary screen (AID 624;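 active = fluorescence slope after compound addition differing from the mean of all screened samples at 99.7% confidence, in either direction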;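 also: slope of fluorescence ratio to pre-addition baseline per second over 15 to 24 s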); details: thallium flux BTC fluorescence, at 10 µM, actives lie on both sides
Alpha-2C adrenergic receptor (Homo sapiens), sequence (P18825 whole entry, looked up): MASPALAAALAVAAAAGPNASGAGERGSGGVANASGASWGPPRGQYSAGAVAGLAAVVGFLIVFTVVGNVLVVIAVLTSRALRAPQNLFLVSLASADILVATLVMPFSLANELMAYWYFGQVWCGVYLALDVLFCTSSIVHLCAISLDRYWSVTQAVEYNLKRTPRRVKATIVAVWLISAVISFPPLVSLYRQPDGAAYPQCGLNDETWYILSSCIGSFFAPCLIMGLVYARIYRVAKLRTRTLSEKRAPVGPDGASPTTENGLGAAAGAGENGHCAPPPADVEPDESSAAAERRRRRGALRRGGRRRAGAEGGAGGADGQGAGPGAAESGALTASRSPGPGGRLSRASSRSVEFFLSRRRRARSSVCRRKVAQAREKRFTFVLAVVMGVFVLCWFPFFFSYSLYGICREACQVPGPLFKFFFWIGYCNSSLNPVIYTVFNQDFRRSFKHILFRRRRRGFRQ

[7] = blockers of RIG-like receptor reporter activation – cell-based, Sendai virus stimulus, luciferase, 10K MLSCN set, TLR/RLR signaling modifier project, primary screen (AID 602276;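 active = inhibition at or above 50% at 10 µM; inactive = inhibition below 50%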;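 also: firefly luciferase from ISG56 promoter only with Renilla not read in this screen; 0% = Sendai virus plus DMSO and 100% = medium plus DMSO without virus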); details: HEK293 RL24 IRF3 luciferase reporter, at 10 µM, stronger effect = higher value
[8] = TLR3 IRF3 reporter activation blockers – cell-based, poly I:C stimulus, luciferase, 10K MLSCN set, primary screen (AID 602277;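 active = inhibition of the reporter signal at or above 50%; inactive = inhibition below 50%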); details: HEK293-TLR3 RL24 IRF3 luciferase reporter, at 10 µM, stronger effect = higher value
[9] = target: Muscarinic acetylcholine receptor M4 (Homo sapiens) (UniProt P08173); assay: M4-linked GIRK flux change, two-sided – cell-based, HEK293 M4/GIRK, thallium flux, BTC-AM, M4 allosteric agonist project, primary screen (AID 625;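 active = fluorescence slope after compound addition differing from the mean of all tested samples at 99.7% confidence, mostly higher but some lower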;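 also: thallium influx through GIRK channels coupled to M4 in HEK293 cells with BTC-AM dye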); details: at 10 µM, actives lie on both sides
Muscarinic acetylcholine receptor M4 (Homo sapiens), sequence (P08173 whole entry, looked up): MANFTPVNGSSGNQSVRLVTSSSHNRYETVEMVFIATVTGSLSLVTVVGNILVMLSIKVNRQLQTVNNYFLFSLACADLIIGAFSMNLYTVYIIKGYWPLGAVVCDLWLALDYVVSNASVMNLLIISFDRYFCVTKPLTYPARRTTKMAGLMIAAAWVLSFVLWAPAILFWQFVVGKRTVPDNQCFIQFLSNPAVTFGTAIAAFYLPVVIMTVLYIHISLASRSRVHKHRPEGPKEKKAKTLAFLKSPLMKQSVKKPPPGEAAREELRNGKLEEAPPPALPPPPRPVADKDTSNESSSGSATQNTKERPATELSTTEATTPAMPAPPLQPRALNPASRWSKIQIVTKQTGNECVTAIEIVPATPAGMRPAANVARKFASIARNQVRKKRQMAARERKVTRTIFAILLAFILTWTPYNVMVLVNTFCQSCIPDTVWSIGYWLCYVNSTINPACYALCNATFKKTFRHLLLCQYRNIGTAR

[10] = inhibitors of larval lipid processing in zebrafish, primary screen, whole organism, PED6 fluorescence, gall bladder and intestine (AID 686;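 active = a full or partial loss of lipid-probe fluorescence in the fish gall bladder, intestine or both, judged by eye; inactive = no fluorescence loss, or compound toxic to the fish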;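 also: larvae 5 to 7 days old with five fish per well; signal comes from phospholipase A2 cleavage of quenched PED6 carried via bile; overnight exposure to compound and PED6 before scoring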); details: Zebrafish larvae PED6 lipid processing, fluorescence scoring

Row | SMILES | cell count [1] | inhibition [1] | inhibition of aggregation [2] | nuclei count [2] [%] | inhibition [3] | nuclei count [3] [%] | fluorescence slope [4] | NADPH fluorescence slope [5] | slope [6] | inhibition [7] | inhibition [8] | fluorescence slope [9] | outcome [10]
1 | O=C(c1ccncc1)C12CN3CN(CN(C3)C1)C2 | 459 | 4.5% (inactive) | 15.7% (inactive) | 104 | -155% (inactive) | 98.1 | -0.409 (inactive) | -3.9e-05 (inactive) | 0.00372 (inactive) | 10% (inactive) | 30.7% (inactive) |  | 
2 | O=C(O)C1(c2ccc(Cl)cc2)CCC1 | 433 | 7.5% (inactive) | 1.5% (inactive) | 104 | -422% (inactive) | 158 | -0.461 (inactive) | 2.3e-05 (inactive) | 0.00643 (inactive) | 12.9% (inactive) | 21.3% (inactive) |  | 
3 | Cc1ccccc1NC1=NCCCS1 | 457 | -10.3% (inactive) | 29.9% (active) | 83.1 | 67.8% (inactive) | 74.1 | -0.357 (inactive) | -3.1e-05 (inactive) | 0.00361 (inactive) | 0.817% (inactive) | 19% (inactive) |  | 
4 | CN1CCN(c2c[nH]c(=O)[nH]c2=O)CC1 | 446 | 0% (inactive) | -25.3% (inactive) | 90.3 | -143% (inactive) | 105 | -0.495 (inactive) | -3.4e-05 (inactive) | 0.00648 (inactive) | 2.56% (inactive) | 19.8% (inactive) |  | 
5 | CCCCn1c(O)c(C=NC2CCCCC2N)c(=O)[nH]c1=O (stereo not drawn) | 747 | -6% (inactive) | 4.3% (inactive) | 113 | -67.3% (inactive) | 119 | -0.61 (inactive) | -4e-05 (inactive) | 0.00682 (inactive) | 8.89% (inactive) | 26.1% (inactive) |  | 
6 | O=C(NC1(C(F)(F)F)Oc2ccc(Cl)cc2O1)N1CCC2(CC1)OCCO2 (stereo not drawn) | 676 | -22.3% (inactive) | -18.5% (inactive) | 114 | -97.5% (inactive) | 108 | -0.513 (inactive) | -9.9e-05 (inactive) | 0.00493 (inactive) | 8.96% (inactive) | 38.5% (inactive) |  | 
7 | O=C1CC(N2CCC(n3c(=O)[nH]c4ccccc43)CC2)C(=O)N1c1ccc(F)cc1 (stereo not drawn) | 366 | 3.6% (inactive) | 6.3% (inactive) | 90.7 | -52.5% (inactive) | 93.7 | -0.315 (inactive) | 1.5e-05 (inactive) | 0.0029 (inactive) | 6.41% (inactive) | 18.8% (inactive) |  | 
8 | CCN1CCN(Cc2cc(Br)cc(OC)c2O)CC1 | 579 | 3.6% (inactive) | 20.4% (inactive) | 99.4 | -82.5% (inactive) | 123 | -0.441 (inactive) | -4e-05 (inactive) | 0.00663 (inactive) | -7.48% (inactive) | 5.42% (inactive) |  | 
9 | CSc1ccc(CNC2CN3CCC2CC3)cc1 (stereo not drawn) | 350 | 0.2% (inactive) | -0.6% (inactive) | 103 | 32.3% (inactive) | 102 | -0.421 (inactive) | -9.5e-05 (inactive) |  | 12.2% (inactive) | 24.5% (inactive) | 0.00514 (inactive) | 
10 | CCOC(=O)C1=C(N)OC(C)=C(C(=O)OCCOC)C12C(=O)Nc1ccccc12 (stereo not drawn) | 336 | 4.8% (inactive) | -0.2% (inactive) | 91.4 | -113% (inactive) | 97 | -0.454 (inactive) | -0.000189 (active) | 0.00493 (inactive) | 19.8% (inactive) | 32% (inactive) |  | inactive
11 | CCC(=NCC1CCCO1)c1c(O)n(Cc2ccccc2)c(=O)[nH]c1=O (stereo not drawn) | 707 | -6% (inactive) | 6.5% (inactive) | 97.1 | -57.1% (inactive) | 120 | -0.512 (inactive) | -5.3e-05 (inactive) | 0.00608 (inactive) | -5.89% (inactive) | 19.3% (inactive) |  | 
12 | Cc1cc(C)c(C(=O)CN2CCOCC2)c(C)c1 | 408 | 7.3% (inactive) | 7.9% (inactive) | 89.5 | -77.5% (inactive) | 115 | -0.419 (inactive) | -0.000154 (inactive) | 0.00628 (inactive) | 13.2% (inactive) | 24.8% (inactive) |  | 
13 | COc1ccc(C2NCc3ccc4c(c3-n3cccc32)OCO4)cc1O (stereo not drawn) | 479 | 9.5% (inactive) | -349% (inactive) | 0.8 | -140% (inactive) | 99 | -0.458 (inactive) | -4.4e-05 (inactive) |  | 27.9% (inactive) | 83% (active) | 0.00468 (inactive) | 
14 | C=CCN1C(=O)C2(C(C(=O)OCC)=C(N)Oc3c2c(=O)oc2ccccc32)c2ccccc21 (stereo not drawn) | 679 | -7.1% (inactive) | 10.1% (inactive) | 93.2 | -41% (inactive) | 91.1 | -0.467 (inactive) | -0.000107 (inactive) | 0.00519 (inactive) | 13.6% (inactive) | 21.3% (inactive) |  | inactive
15 | O=C(O)Cn1cc(C(=O)c2ccccc2)c2ccccc21 | 389 | -3.3% (inactive) | 16.7% (inactive) | 89.2 | -22.1% (inactive) | 104 | -0.352 (inactive) | 1.2e-06 (inactive) | 0.00605 (inactive) | 9.27% (inactive) | 23% (inactive) |  | inactive
16 | COc1cc(C2NCc3ccccc3-n3cccc32)ccc1O (stereo not drawn) | 660 | -19.1% (inactive) | 12.9% (inactive) | 123 | -128% (inactive) | 110 | -0.487 (inactive) | -3.3e-05 (inactive) |  | -1.03% (inactive) | -2.21% (inactive) | 0.00515 (inactive) | 
17 | O=C(C1CCCN(c2nnc(-n3cccc3)s2)C1)N1CCC2(CC1)OCCO2 (stereo not drawn) | 597 | -2.2% (inactive) | 1.5% (inactive) | 115 | 8.1% (inactive) | 92.8 | -0.388 (inactive) | -4.5e-05 (inactive) | 0.00502 (inactive) | -2.39% (inactive) | -5.8% (inactive) |  | inactive
18 | O=C(O)c1nonc1-c1nonc1C(=O)O | 195 | -1.9% (inactive) | 14.6% (inactive) | 99.5 | -27.8% (inactive) | 104 | -0.641 (inactive) | -1.4e-05 (inactive) |  | 17.8% (inactive) | 15.2% (inactive) | 0.00379 (inactive) | 
19 | Cn1c(=O)cc(SCC(=O)N2CCC3(CC2)OCCO3)c2ccc(Cl)cc21 | 442 | 0.9% (inactive) | 7.2% (inactive) | 84.4 | 22.8% (inactive) | 106 | -0.556 (inactive) | -3.6e-05 (inactive) |  | 32.3% (inactive) | 38.4% (inactive) | 0.00629 (inactive) | 
20 | Nc1ccccc1C(=O)OC1CSC1 | 621 | -8.7% (inactive) | -13.4% (inactive) | 102 | -29.1% (inactive) | 93.5 | -0.559 (inactive) | -2.7e-06 (inactive) |  | 20.2% (inactive) | 15% (inactive) | 0.00479 (inactive) | 
21 | COc1ccc(N2CCN(CCCN)CC2)cc1 | 356 | 2.8% (inactive) | -5.7% (inactive) | 106 | -21% (inactive) | 113 | -0.603 (inactive) | -1.3e-05 (inactive) | 0.00595 (inactive) | 11.2% (inactive) | 15.4% (inactive) |  | 
22 | CC(C)OCCCNC(=O)c1c(N)n(Cc2cccs2)c2nc3ccccc3nc12 | 434 | -9.3% (inactive) | 17.9% (inactive) | 90.9 | 4.6% (inactive) | 134 | -0.212 (inactive) | 1.8e-05 (inactive) | 0.00386 (inactive) | 14.8% (inactive) | 37.4% (inactive) |  | 
23 | Cc1ccc(O)c(CN2CCN(c3ccccc3)CC2)c1 | 307 | 1% (inactive) | -4.7% (inactive) | 95.9 | -91.9% (inactive) | 120 | -0.202 (inactive) | -1.8e-05 (inactive) |  | 12% (inactive) | 15.6% (inactive) | 0.00457 (inactive) | 
24 | Oc1ccc(C2NCc3ccccc3-n3cccc32)cc1Cl (stereo not drawn) | 668 | -13.6% (inactive) | 35.1% (inactive) | 127 | -48.5% (inactive) | 110 | -0.46 (inactive) | -3.3e-05 (inactive) |  | 4.87% (inactive) | 23.9% (inactive) | 0.00669 (inactive) | 
25 | C=CCOC(=O)COc1cc(C)cc2oc(=O)c3c(c12)CCC3 | 609 | 6% (inactive) | 20.1% (inactive) | 85.8 | 75.7% (active) | 49.1 | -0.254 (inactive) | -4.4e-05 (inactive) | 0.00532 (inactive) | -1.05% (inactive) | 99.1% (active) |  | inactive
26 | C[C@H]1CCCC(=O)CCC/C=C/c2cc(O)cc(O)c2C(=O)O1 | 420 | 6.1% (inactive) | 4.4% (inactive) | 93.9 | -42% (inactive) | 108 | -0.55 (inactive) | -7.2e-05 (inactive) | 0.00303 (inactive) | 13.5% (inactive) | 8.12% (inactive) |  | 
27 | CNP1(NC)=NC(C(F)(F)F)=NC(C(F)(F)F)=N1 | 338 | -24% (inactive) | 6.8% (inactive) | 112 | -0.4% (inactive) | 89.8 | -0.447 (inactive) | -3.2e-05 (inactive) | 0.00454 (inactive) | -2.73% (inactive) | 97.8% (active) |  | inactive
